Rows were chosen to be rich in hits. Some 19% of all compounds tested hit in one or more screens of this group.
HT1080NT lethal – kills 2HG-producing HT-1080-NT fibrosarcoma cells | HT-1080-NT fibrosarcoma viability, CellTiter-Glo ATP luminescence, 48 h | 360,000 compounds, 1.6% hits | Potency, µM (top dose mostly 46.1 µM), without a hit: top-dose activity, negative = less viability, hits mostly cytotoxic;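 also: NT is the 2HG producing partner of a matched IDH1 knockdown line; potency is read from the fitted curve at half-maximal effect; 0% = DMSO-treated cells and -100% = media-only wells without cells; nearly all actives have a fitted effect of over 55% in size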
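Viability of the 2HG-overproducing fibrosarcoma line after 48 hours of compound exposure at 37 degrees C was determined by luminescence with CellTiter-Glo, and concentration-effect curves were then fitted and categorized.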
IL1B secr inh – inhibitors of inflammasome signaling (IL-1 beta secretion); 360,000 compounds, 4.7% hits; THP-1 LPS/ATP IL-1B secretion, AlphaLISA, 16 h; active compounds read low; activity change, % at 57.5 µM; AID 743279; in the data active = activity change below about -50%; inconclusive = mostly about -30% to -49%
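THP-1 cells pretreated 1 hr with compounds (up to 57.5 uM final), then stimulated with LPS (250 ng/mL final) plus ATP (1.25 mM final); secreted IL-1B measured by AlphaLISA after 16 hr, decreased signal indicating inhibition.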
TDP1 cell CPT – DT40-hTDP1 cell growth loss with CPT; chicken DT40 Tdp1-/-;hTDP1 cells + 20 nM CPT, ATP luminescence, 48 h; Potency, µM (highest dose often 46.2 µM), for inactives: top-dose activity change, negative = growth inhibition, actives largely listed as inhibitors; 420,000 compounds, 12% hits; also: potency is read from the fitted curve at half-maximal effect; nearly all actives have a fitted effect of over 55% in size
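Chicken DT40 Tdp1-/- cells complemented with human TDP1, 400 cells/well, exposed to compounds plus 20 nM camptothecin for at least 48 h at 37 C; viability read as ATP content by CellTiter-Glo luminescence.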
HT1080 IDH1KD tx – toxicity to HT-1080 IDH1 knockdown cells (counter line). AID 686971. Potency, µM (top dose mostly 46.1 µM), for the others: at the top dose activity, negative = toxicity, hits mostly cytotoxic. 360,000 compounds, 2% hits. HT-1080 IDH1 knockdown viability, ATP luminescence, 48 h;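 also: potency is read from the fitted curve at half-maximal effect; 0% = DMSO wells and -100% = cell-free medium wells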
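After a 2 h attachment period, IDH1KD HT-1080 cells took pin-transferred compound for 48 h at 37 °C; ATP-based luminescence after 10 min room-temperature reagent incubation reported viability.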
TDP1 cell noCPT – qHTS for Inhibitors of human tyrosyl-DNA phosphodiesterase 1 (TDP1): qHTS in cells in absence of CPT. DT40 Tdp1-/- hTDP1 cells, no CPT, ATP luminescence, 48 h. Potency, µM (highest dose often 46.2 µM), for inactives: top-dose activity change, negative = growth inhibition, usual class: inhibitors. 420,000 compounds, 15% hits. AID 686978, 2013; also: potency is read from the fitted curve at half-maximal effect; nearly all actives have a fitted effect of over 55% in size
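DT40 Tdp1-/-;hTDP1 cells, no CPT (DMSO vehicle only), 400 cells/well; compounds pin-transferred; ≥48 hr, 37 °C; CellTiter-Glo 30 min RT dark, luminescence read.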
Numbers without * were called inactive; u = inconclusive; x = no result given; [ ] = remark or other dose. Unless noted, calls follow the shape of the dose curve; as a rule, active = well fitted curve in the direction sought with a large enough effect; inconclusive = small, poorly fitted or top-dose-only effect, or another doubt; inactive = no such curve, though single readings can be large; an effect the other way counts as inactive or inconclusive. Unless noted, % is scaled to controls: 0 for no effect and ±100 for the full control effect.

SMILES	HT1080NT lethal	IL1B secr inh	TDP1 cell CPT	HT1080 IDH1KD tx	TDP1 cell noCPT
CCc1nc2ccc(C(=O)NCc3ccccc3OC)cn2c1N(C=O)CCC(C)C	4.7%	-8.5	23.1µM*	12.2%	16.4µM*
COc1cc(C2C(=O)N(C3CCCCCC3)CC(=O)N2CCc2ccccc2)ccc1OC(C)C (configuration not stated)	x	x	16.4µM*	x	13µM*
CC(C)OCCCNC(=O)c1ccc(Cn2c(=O)c3cccn3c3cccnc32)cc1	x	x	-9.9%	x	-7.4%
CN(c1cccc(NC(=O)c2ccc(Cl)c(S(=O)(=O)N3CCOCC3)c2)c1)S(C)(=O)=O	-1.0%	-8.3	u	3.9%	11.6µM*
COc1ccc(-n2nc(C(=O)N3CCCCC3)c3c4ccccc4n(C)c3c2=O)cc1Cl	x	x	4.11µM*	x	16.4µM*
Cc1ccc(S(=O)(=O)N/N=C\c2cn(CC(N)=O)c3ccccc23)cc1C	-9.4%	18.8	-17.2%	-13.6%	-11.3%
Cc1ccc(Nc2nc(CSc3nnnn3C)cs2)cc1	10.7%	-5.0	-20.3%	1.3%	u
C=CCN(c1ccccc1)S(=O)(=O)c1cc2c(cc1C)N(C)CCO2	-11.0%	6.3	-2.0%	3.1%	u
Cc1cc(C)nc(-c2cccc3c2OC(CNC(=O)c2ccc(Cn4nc(C)cc4C)cc2)C3)n1 (configuration not stated)	x	x	25.8%[9.04 µM]	x	-22.0%
Cc1ccc(-c2nc(S(=O)(=O)c3ccc(C)cc3)c(N3CCOCC3)o2)cc1	-1.5%	5.4	-1.2%	-0.5%	-24.3%
Cc1ccc(-c2noc(CSc3nnnn3C3CCCCC3)n2)cc1	-14.1%	9.4	20.6µM*	-5.6%	u
C[C@@H](NCCCn1ccc(NC(=O)OCc2ccccc2)nc1=O)c1cccc2ccccc12	-10.6%	u	u	-26.1%	16.4µM*
CC(=O)NC1=C(C#N)C(c2ccccc2)c2c(ccc3ccccc23)O1 (configuration not stated)	u	59.8	8.2µM*	14.6µM*	7.31µM*
O=C(NNS(=O)(=O)c1ccccc1Cl)C1COc2ccccc2O1 (configuration not stated)	u	12.8	-6.5%	-0.1%	-19.8%
CCN(CC)c1cc(C)c2cc(NC(=O)c3cccs3)ccc2n1	u	x	16.4µM*	-0.8%	23.1µM*
O=C(c1ccc2ccccc2c1)C1CCCN(C(=O)c2noc3c2CCCC3)C1 (configuration not stated)	-12.5%	-71.5*	u	-12.9%	u
CN(CC(=O)Nc1ccccc1F)S(=O)(=O)c1ccc2c(c1)n(C)c(=O)c(=O)n2C	5.8%	-1.7	7.4%	16.2%	2.4%
CN1CCN(S(=O)(=O)c2cccc(C(=O)NC3(C)CCS(=O)(=O)C3)c2)CC1 (configuration not stated)	10.3%	5.2	0.2%	4.7%	2.8%
O=C(OCC(=O)C12CC3CC(CC(C3)C1)C2)c1ccc(O)cc1O	13µM*	u	u	18.4µM*	u
COc1ccc(C2C(=O)N(C3CCCCCC3)CC(=O)N2Cc2ccccc2)cc1OC (configuration not stated)	8.8%	-6.8	u	0.7%	u
CC(=O)Nc1cc(-c2ccc(N)nc2)cn2c(-c3cccc(C(F)(F)F)c3)cnc12	u	0.0	u	u	14.6µM*
NC(=O)CC(NC(=O)c1cccc(Br)c1)c1ccc(N2CCN(c3ccccn3)CC2)c([N+](=O)[O-])c1 (configuration not stated)	11.5%	11.6	14.6µM*	0.7%	13µM*
Cc1cc(C)c2c(NC(=S)NC(=O)c3ccccc3)nn(C)c2n1	23.8%	0.0	1.5%	3.7%	-8.3%
O=C(C=Cc1ccccc1O)c1ccccc1O	23.1µM*	-96.9*	u	18.4µM*	14.6µM*
COc1cc(C2c3c(oc4ccc(F)cc4c3=O)C(=O)N2Cc2ccc3c(c2)OCO3)ccc1O (configuration not stated)	x	x	2.2%	x	-5.1%
CC1(C)CC(=O)C=C(NCc2ccccc2)C1	0.9%	-4.8	-0.6%	0.0%	1.3%
CCOC(=O)Oc1ccc2c(=O)c(Oc3cc(C)cc(C)c3)coc2c1	-7.4%	34.1	-21.0%	-27.4%	-18.3%
Cc1cccc(C)c1OCC(=O)Nc1nc(-c2ccc(Br)cc2)ns1	x	x	u	x	16.4µM*

Source: PubChem BioAssay (National Center for Advancing Translational Sciences (NCATS))
